TDP1 block – qHTS Assay for Inhibitors of Tyrosyl-DNA Phosphodiesterase (TDP1); Tyrosyl-DNA phosphodiesterase 1 (Homo sapiens), Q9NUW8; recombinant TDP1, AlphaScreen DNA substrate cleavage; Potency, µM (highest dose often 130 µM), most hits filed as inhibitors; 0.28% of 350,000 active; AID 485290, 2010; also: nearly all actives have a fitted effect of over 40% in size
Target sequence (Q9NUW8 whole entry, looked up): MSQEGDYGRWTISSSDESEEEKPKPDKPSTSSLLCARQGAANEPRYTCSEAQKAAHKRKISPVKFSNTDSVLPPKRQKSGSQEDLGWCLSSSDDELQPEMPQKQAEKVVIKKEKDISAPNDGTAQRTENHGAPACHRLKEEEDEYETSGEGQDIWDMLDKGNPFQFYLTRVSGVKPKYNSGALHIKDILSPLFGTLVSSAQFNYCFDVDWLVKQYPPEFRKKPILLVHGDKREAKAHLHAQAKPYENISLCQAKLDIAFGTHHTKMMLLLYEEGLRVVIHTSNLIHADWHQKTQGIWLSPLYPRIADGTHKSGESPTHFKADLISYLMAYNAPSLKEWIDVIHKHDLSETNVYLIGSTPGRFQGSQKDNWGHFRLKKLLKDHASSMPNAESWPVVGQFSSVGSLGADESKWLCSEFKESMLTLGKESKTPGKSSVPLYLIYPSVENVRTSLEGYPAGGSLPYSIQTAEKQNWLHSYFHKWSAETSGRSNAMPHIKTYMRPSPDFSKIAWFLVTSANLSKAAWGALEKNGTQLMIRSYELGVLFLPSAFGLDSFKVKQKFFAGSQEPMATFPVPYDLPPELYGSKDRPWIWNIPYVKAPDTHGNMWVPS
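Tdp1 1 nM final; 15 min RT w/ cpd; substrate 15 nM, 5 min; beads 10 ug/ml, 10 min; AlphaScreen read. Neg ctrl: no enzyme.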
TDP1 cell CPT – qHTS for Inhibitors of human tyrosyl-DNA phosphodiesterase 1 (TDP1): qHTS in cells in presence of CPT; chicken DT40 Tdp1-/-;hTDP1 cells + 20 nM CPT, ATP luminescence, 48 h; 12% of 420,000 active; Potency, µM (titrated, usually from 46.2 µM), hits mostly inhibitors; also: nearly all actives have a fitted effect of over 55% in size
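Chicken DT40 Tdp1-/- cells complemented with human TDP1, 400 cells/well, exposed to compounds plus 20 nM camptothecin for at least 48 h at 37 C; viability read as ATP content by CellTiter-Glo luminescence.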
Six1-Eya2 inh – qHTS Assay for Inhibitors of the Six1/Eya2 Interaction; 0.56% of 360,000 active; AlphaScreen GST-Six1/His-Eya2 binding, biochemical; active compounds read low; activity change, % (concentration not given with the values); Homeobox protein SIX1 (Homo sapiens) + Protein phosphatase EYA2 (Homo sapiens), …; AID 651725, 2012; in the data active = activity change below about -65%; inconclusive = mostly about -30% to -63%
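Homogeneous AlphaScreen proximity assay pairing GST-Six1 with His-tagged Eya2 (added as 5X mix: 250 nM and 500 nM) in 50 mM Tris pH 8.0, 300 mM NaCl, 1 mM TCEP. Glutathione donor and nickel acceptor beads; 1 h, 37 °C, dark.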
TDP1 cell noCPT – qHTS for Inhibitors of human tyrosyl-DNA phosphodiesterase 1 (TDP1): qHTS in cells in absence of CPT. DT40 Tdp1-/- hTDP1 cells, no CPT, ATP luminescence, 48 h. Potency, µM (doses to about 46.2 µM), usual class: inhibitors. 15% of 420,000 active; also: nearly all actives have a fitted effect of over 55% in size
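Chicken DT40 Tdp1-/- cells stably complemented with human TDP1 were seeded at 400 cells/well with DMSO in place of 20 nM camptothecin. After compound pinning, cells grew at least 48 hr at 37 °C; viability read by CellTiter-Glo luminescence.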
IL-1B inflam inh – qHTS for Inhibitors of Inflammasome Signaling: IL-1-beta AlphaLISA Primary Screen; THP-1 LPS/ATP IL-1B secretion, AlphaLISA, 16 h; active compounds read low; activity change, % at 57.5 µM; 4.7% of 360,000 active; AID 743279, 2014; in the data active = activity change below about -50%; inconclusive = mostly about -30% to -49%
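THP-1 cells pretreated 1 hr with compounds (up to 57.5 uM final), then stimulated with LPS (250 ng/mL final) plus ATP (1.25 mM final); secreted IL-1B measured by AlphaLISA after 16 hr, decreased signal indicating inhibition.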
CtBP-E1A blk – qHTS Assay for Inhibitors of the CtBP/E1A Interaction | CtBP / adenovirus E1A interaction (AlphaScreen) | AlphaScreen GST-E1A/His-CtBP binding, 1536-well; active compounds read low | activity change, % (concentration not given with the values) | 0.49% of 340,000 active | AID 651724, 2012; in the data active = activity change below about -65%; inconclusive = mostly about -30% to -63%
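GST-E1A and His-tagged CtBP (125 nM each as 5X stock) were preincubated with pin-transferred compound for 2 h at 37 °C in the dark, then glutathione donor and nickel acceptor beads were added for 1 h before AlphaScreen reading.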
Hits are given with their value; . = inactive; ? = inconclusive; / = no result shown; [ ] = another dose, or the depositor's remark. An excerpt weighted towards active compounds, which were near 18% of everything screened. Unless noted, calls follow the shape of the dose curve; as a rule, active = well fitted curve in the direction sought with a large enough effect; inconclusive = small, poorly fitted or top-dose-only effect, or another doubt; inactive = no such curve, though single readings can be large; an effect the other way counts as inactive or inconclusive.

SMILES	TDP1 block	TDP1 cell CPT	Six1-Eya2 inh	TDP1 cell noCPT	IL-1B inflam inh	CtBP-E1A blk
O=c1ccn(-c2cccc(C(F)(F)F)c2)nc1-c1ccn(-c2ccccc2F)n1	.	?	.	?	.	.
CC(=O)c1cccc(NC(=O)CSc2ccc(-c3sc(C)nc3C)nn2)c1	.	21µM	?	23µM	.	.
COc1cccc(NC(=O)COc2ccc3c(c2)CCC3)c1	.	.	.	.	.	.
CC(C)(C)NC(=O)CSc1nc2ccc(NC(=O)CSc3nnnn3Cc3ccccc3)cc2s1	.	8.2µM	.	10µM	.	.
Cc1ccccc1C(=O)n1nc(-c2ccco2)nc1NCc1cccs1	.	13µM	/	?	/	/
O=C(CSCc1c(F)cccc1F)Nc1ccccc1	.	.	.	.	.	.
Cc1ccc(Nc2ncnc3sc(C)c(C)c23)cc1C	.	.	.	?	.	.
Cc1ccccc1OCc1nnc(SCCN2CCCC2)n1-c1ccccc1	.	23.1µM	.	20.6µM	.	.
O=C(O)c1ccc2c(c1)C(=O)/C(=C\c1ccco1)C2=O	7.1µM	?	?	.	.	.
COc1ncnc2c1oc1nc(C(C)C)c3c(c12)CC(C)(C)OC3	.	?	.	?	.	.
Cc1onc(-c2c(F)cccc2Cl)c1C(=O)Nc1ccc(S(=O)(=O)N2CCOCC2)cc1	.	.	.	?	.	.
CCNS(=O)(=O)c1ccc(CCC(=O)N2CCC(C)CC2)cc1	/	.	.	.	.	.
Cc1ccc(-c2nc3c4ccccc4[nH]c(=O)n3n2)cc1	.	?	/	?	/	/
COc1cc2c(cc1OC)C1=C(C#N)CC/C(=N\S(=O)(=O)c3cccc(Cl)c3)N1CC2	.	.	.	.	.	.
O=C(Nc1ccc(OC(F)(F)F)cc1)c1cnc2n(c1=O)CCS2	.	.	.	?	.	.
CC(=O)Nc1ccc(NC(=O)c2cc(C3CC3)nc3c2cnn3C(C)C)cc1	.	29µM	.	?	.	.
COc1cc2c(c(OC)c1OC)-c1ccc(N(C)CC(OC)OC)c(=O)cc1[C@@H](NC(C)=O)CC2	/	1.3µM	.	0.65µM	.	.
CCOc1ccc(/C=C/c2c([N+](=O)[O-])c(=O)n(C)c(=O)n2C)cc1	.	.	.	?	-93	?
O=C(c1ccco1)N1CCN(C(=O)c2cc(-c3ccccc3)nc3ccccc23)CC1	.	?	.	?	.	.
O=C(NC(=S)NCCC1=CCCCC1)c1ccc(Br)o1	.	?	.	.	.	.
O=C(Nc1ccc(Cl)cc1)c1cccc(NC2=NC3CS(=O)(=O)CC3S2)c1 (configuration not stated)	/	.	.	.	.	.
CC(=O)Oc1ccc(/C=N\NC(=O)c2cc3c(ccc4ccccc43)o2)cc1	/	?	.	?	?	.
COc1ccc(S(=O)(=O)Nc2ccc3c(c2)CCCN3S(=O)(=O)c2ccc(C)cc2)cc1F	.	?	/	21µM	/	/
COc1cc(=O)n2c(c1C(=O)NCc1ccco1)CCN(C(=O)c1cccnc1SC)CC2	/	.[9.04 µM]	/	.	/	/
CCOc1ccc(C2C(C(=O)Nc3ccccc3)=C(C)Nc3nc(SCc4cc(C)ccc4C)nn32)cc1 (configuration not stated)	.	.	/	.	/	/
COCc1c(C(=O)Nc2ccc(C)c(S(=O)(=O)N3CCOCC3)c2)oc2ccccc12	/	?	.	?	.	?
C/C(CCc1oc2ccccc2c1-c1ccc(C)o1)=N/O	.	?	.	18µM	.	.
COc1ccc(/C=N/Nc2ncnc3sc(C)c(C)c23)cc1	.	2.9µM	?	4.1µM	.	.
